# Mtb FBA inh: inhibitors of M. tuberculosis fructose-bisphosphate aldolase; purified M. tuberculosis FBA, fluorescence read-out; inhibition, % at 1 µM; hit rate 2.3% among 360,000; AID 588726; in the data active = inhibition above about 27%;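 note: 0% = vehicle and 100% = reference inhibitor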
# Target sequence (P9WQA3 whole entry, looked up): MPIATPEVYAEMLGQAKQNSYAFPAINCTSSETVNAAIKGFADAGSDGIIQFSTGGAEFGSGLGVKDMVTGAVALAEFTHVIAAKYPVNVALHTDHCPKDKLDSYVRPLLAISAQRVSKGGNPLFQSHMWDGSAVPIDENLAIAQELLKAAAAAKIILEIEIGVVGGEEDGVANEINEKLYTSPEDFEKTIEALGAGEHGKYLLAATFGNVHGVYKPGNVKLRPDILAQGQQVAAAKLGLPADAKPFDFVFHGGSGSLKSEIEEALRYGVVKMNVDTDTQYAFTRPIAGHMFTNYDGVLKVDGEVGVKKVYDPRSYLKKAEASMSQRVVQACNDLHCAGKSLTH
# Mtb bLac sens: beta-lactam sensitization of Mtb H37Rv; M. tuberculosis H37Rv growth with meropenem, percent inhibition; inhibition, % at 25 µM; hit rate 0.27% among 330,000; AID 434955;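 note: growth measured after seven days incubation then overnight dye step; 0% = bacteria only wells and 100% = bacteria with antibiotic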
# Mtb hypoxia rep: reduces hypoxia-regulated biosensor signal in M. tuberculosis | hit rate 0.1% among 300,000 | fluorescence inhibition, % (test concentration not listed) | M. tuberculosis hypoxia-regulated fluorescent reporter, fluorescence; in the data active = fluorescence inhibition mostly above about 23%, no sharp cut-off; inactive = mostly below about 17%
# DUSP3 inh: DUSP3 (human) phosphatase inhibition. recombinant VHR phosphatase, pNPP absorbance. hit rate 0.52% among 290,000. P51452. inhibition, % at 13.3 µM; in the data active = inhibition above about 50%
# GDH-TPI counter-1: inhibits GDH-TPI coupling enzymes, artifact for Mtb FBA screen | AID 588335 | inhibition, % at 4.8 µM | hit rate 1.2% among 360,000 | GDH-TPI coupled enzyme counterscreen, NADH absorbance; in the data active = inhibition above about 30%;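 note: 0% = DMSO wells and 100% = wells lacking the enzyme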
# Mtb FBA confirm: Mtb FBA inhibition, confirmed; purified M. tuberculosis FBA, fluorescence read-out; hit rate 78% among 5,600; shares compounds with Mtb FBA inh; inhibition, % at 1 µM; in the data active = inhibition above about 27%;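 note: 0% = vehicle wells and 100% = reference inhibitor wells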
# GDH-TPI counter-2: counter-screen for M. tuberculosis FBA inhibitors: GDH-TPI coupled enzyme inhibition; shares compounds with Mtb FBA inh; GDH-TPI coupled enzyme counterscreen, fluorescence; inhibition, % at 1 µM; hit rate 81% among 5,600; AID 652141; in the data active = inhibition above about 10%
# GDH-TPI DR: GDH-TPI dose response counter-screen for Mtb FBA; AID 652145; GDH-TPI coupled enzyme assay, fluorescence, artifact counterscreen; shares compounds with Mtb FBA inh; hit rate 79% among 170; IC50, µM
# The depositor's hits bear a star; . = not tested or not shown; + = active, no number. A selection: hits, their analogues and other compounds. The true share with any hit is near 3.6%. Unless noted, the rule behind the calls is not given here.
SMILES,Mtb FBA inh,Mtb bLac sens,Mtb hypoxia rep,DUSP3 inh,GDH-TPI counter-1,Mtb FBA confirm,GDH-TPI counter-2,others
CCN(CC)CCNS(=O)(=O)c1ccc(Cl)cc1,1.1,1.8,7.3,17.3,7.7,.,.,
CCS(=O)(=O)Nc1ccc(C2=NN(S(=O)(=O)CC)C(c3cccs3)C2)cc1 (stereo not given),49.1*,-5.1,7.9,18.2,14.5,146.9*,129.9*,
Cc1c(C)c2cc(Cl)c(OCC(=O)NCCCN3CCCC3=O)cc2oc1=O,44.7*,.,.,.,33.6*,12.5,3.9,GDH-TPI DR=7.07*
CCOC(=O)C1C2COc3cc(OC)ccc3C2N2C(=O)CN(C)C(=O)[C@@]12C (stereo not given in full),.,.,22.3,.,.,.,.,
COc1ccc(-c2cc(C(F)(F)F)n3ncc(C(=O)NCc4ccco4)c3n2)cc1,30.5*,27.6,.,1.0,23.7,165.0*,145.3*,
CCN1CCN(c2cc3c(nn2)Oc2ccccc2N3C)CC1,73.3*,2.0,9.4,28.6,8.3,4.9,-5.2,
CC(C)(C)N1C(=O)C2C(c3ccc(Br)cc3)N3C(=O)N(c4ccc(Br)cc4)C(=O)[C@@]3(Cc3ccccc3)C2C1=O (stereo not given in full),.,.,2.5,.,.,.,.,
Cc1ccc(-c2nc3cc(NC(=O)C(C)C)ccc3o2)cc1C,44.9*,-15.6,-18.0,-4.6,17.8,50.4*,34.7*,
Cc1cc(=O)oc2cc(OCC(=O)OCC(=O)Nc3ccc(C(C)C)cc3)ccc12,29.3*,2.9,5.7,-4.8,5.9,86.3*,69.3*,
O=C(N/N=C\c1c(O)ccc2ccccc12)c1ccc(O)cc1,0.2,8.7,.,27.9,22.3,.,.,
S=c1[nH]nc(-c2ccncc2)n1N=C/C=C/c1ccccc1,.,.,-11.1,.,.,.,.,
Cc1cc(NC(=O)CCC(=O)N(c2ccccc2C)C(C(=O)NC2CCCC2)c2ccccc2)no1 (stereo not given),86.4*,8.8,-6.0,29.3,8.4,+,167.0*,
Cc1nn(-c2ccccc2)c(Cl)c1C=C(CC(=O)O)c1nc2ccccc2s1,.,.,5.7,.,.,.,.,
CCCOc1c(Br)cc(C2C3=C(CCCC3=O)N(C)C3=C2C(=O)CCC3)cc1OC,42.3*,2.6,-15.6,13.7,12.3,+,+,
O=C(COC(=O)c1ccccc1NCCO)Nc1ccc(S(=O)(=O)NC2=NCCCCC2)cc1,83.8*,.,11.8,.,17.8,84.2*,61.1*,
O=c1oc(CCO)cc2ccc(-c3ccc4[nH]ccc4c3)cc12,4.7,0.3,-4.9,.,14.3,.,.,
C=CCN1C(=O)C(CC(=O)O)SC1=NN=Cc1ccc(N(CC)CC)cc1 (stereo not given),.,.,-2.1,.,.,.,.,
CC(C)(C)OC(=O)CC1CC=CCC(CC(=O)NCCO)C(=O)NC(Cc2c[nH]c3ccccc23)COC1=O (stereo not given),.,.,0.9,.,.,.,.,
Cc1cc(C)n2ncc(C(=O)NCc3cccnc3)c2n1,42.2*,-3.1,.,4.0,-0.8,42.8*,42.5*,
Cc1cc(OC(C)C(=O)NCc2cccnc2)c2c(C)cc(=O)oc2c1 (stereo not given),107.6*,-4.9,2.6,34.4,9.4,+,+,
CC1=C(C#N)C(C)C2=C(CC(C)(C)CC2=O)N1 (stereo not given),57.5*,2.4,3.5,10.5,3.1,71.3*,64.7*,
Cc1cc(NC(=O)c2sc(Nc3ccc(F)c(Cl)c3)nc2N)no1,-5.8,-0.7,10.3,29.7,13.4,.,.,
C#CCOCCOCCOCCNc1nc(N2CCN(C(=O)CCCCCCCCCCNC(=O)C(CCCCN)n3cc(CCCC(=O)O)nn3)CC2)nc(N2CCN(C(=O)CCCCCCCCCCNC(=O)C(C(C)O)n3cc(C)nn3)CC2)n1 (stereo not given),.,.,-0.4,.,.,.,.,
C=CCn1c2ccccc2c(=O)c2cc(C#Cc3cc(OC)cc(OC)c3)ccc21,56.2*,9.2,-0.8,.,30.9*,9.6,6.5,
Cc1ccc(C2Nc3ccccc3C(=O)N2Cc2ccco2)cc1 (stereo not given),43.0*,-2.4,5.9,11.3,13.6,85.7*,56.2*,
O=c1[nH]c2ccccc2nc1N1CCOCC1,-2.0,-6.2,.,15.4,25.9,.,.,
CCOc1ccc2nc(NCCCNS(=O)(=O)c3ccc(F)cc3)c(C#N)cc2c1,39.9*,2.6,-8.6,.,7.8,0.0,-3.1,
